Screening data (PubChem BioAssay)
Shown are actives, neighbours in structure and some others; about 4.5% of the full set was active somewhere.
697 NFkB inh – inhibitors of PMA/ionomycin-induced NF-kB reporter, 697 cells, primary screen, B-cell NF-kB inhibitor project, cell-based, luminescence, uHTS. 697 B-cell NF-kB luciferase reporter, 16 h. inhibition, % at 4 µM. 330,000 compounds, 0.33% hits; in the data active = inhibition above about 35%
CSC inhib – cancer stem cell viability inhibitors, primary screen, luminescence | cancer stem cell-like cells viability | inhibition, % at 7.5 µM | 300,000 compounds, 1.1% hits; in the data active = inhibition above about 75%; tested in HMLE shEcad cells
aSyn 5UTR inh – MLPCN primary screen, SNCA 5' untranslated region. alpha-synuclein 5'UTR reporter, inhibitor activity. inhibition, % (tested at 7.5 µM). 300,000 compounds, 0.82% hits; in the data active = inhibition above about 60%;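 also: H4 neuroglioblastoma cells stably carrying SNCA 5'UTR luciferase fusion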
Jurkat NFkB inh – inhibitors of induced NF-kB luciferase reporter, primary screen, TCR NF-kB activation inhibitor project, cell-based, luminescence, uHTS; 330,000 compounds, 0.53% hits; inhibition, % at 4 µM; AID 435003, 2010; Jurkat, PMA/ionomycin-induced NF-kB luciferase reporter; in the data active = inhibition above about 50%
Gli-Sufu block – Gli-Sufu pathway antagonists, primary screen, luciferase luminescence, Sufu-KO-LIGHT cells, uHTS | Sufu-KO-LIGHT fibroblasts, Gli luciferase reporter luminescence | inhibition, % at 5 µM | 340,000 compounds, 0.74% hits;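 active = inhibition above about 55%, limit read from the data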
Mdm2 MdmX PPI – inhibitors of human Mdm2-MdmX association, primary screen, cell-based, luminescence, split luciferase, SaOS-2, uHTS; SaOS-2 split-luciferase Mdm2/MdmX complementation; inhibition, % at 8 µM; 330,000 compounds, 3% hits;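 active = inhibition of at least 50% at 8 µM in the primary screen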
Target sequence (O15151 whole entry, looked up): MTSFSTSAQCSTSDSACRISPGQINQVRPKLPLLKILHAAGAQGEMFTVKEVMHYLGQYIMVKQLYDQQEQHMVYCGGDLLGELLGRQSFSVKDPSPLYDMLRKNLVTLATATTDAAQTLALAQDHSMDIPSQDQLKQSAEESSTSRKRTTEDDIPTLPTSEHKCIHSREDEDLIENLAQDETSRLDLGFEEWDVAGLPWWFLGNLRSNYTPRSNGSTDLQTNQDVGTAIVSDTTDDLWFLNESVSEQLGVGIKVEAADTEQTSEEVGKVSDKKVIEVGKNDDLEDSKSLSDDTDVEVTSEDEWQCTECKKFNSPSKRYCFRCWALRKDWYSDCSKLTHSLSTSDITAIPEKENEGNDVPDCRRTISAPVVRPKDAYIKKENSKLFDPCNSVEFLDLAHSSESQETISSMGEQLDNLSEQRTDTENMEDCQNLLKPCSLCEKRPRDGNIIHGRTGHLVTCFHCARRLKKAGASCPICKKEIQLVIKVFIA
Target sequence (Q00987 whole entry, looked up): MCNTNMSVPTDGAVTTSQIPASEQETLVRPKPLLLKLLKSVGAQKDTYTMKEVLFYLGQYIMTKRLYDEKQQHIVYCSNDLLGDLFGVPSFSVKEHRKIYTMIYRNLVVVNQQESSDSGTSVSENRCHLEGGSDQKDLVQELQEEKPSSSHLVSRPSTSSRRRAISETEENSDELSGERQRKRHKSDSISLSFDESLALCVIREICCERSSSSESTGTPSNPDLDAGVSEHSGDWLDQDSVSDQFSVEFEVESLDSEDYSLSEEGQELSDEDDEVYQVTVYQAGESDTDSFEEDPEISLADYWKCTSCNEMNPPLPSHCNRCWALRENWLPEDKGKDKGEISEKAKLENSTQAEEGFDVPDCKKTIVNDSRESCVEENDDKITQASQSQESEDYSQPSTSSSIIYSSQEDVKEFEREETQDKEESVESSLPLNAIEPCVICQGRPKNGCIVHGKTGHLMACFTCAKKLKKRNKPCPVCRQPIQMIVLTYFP
Mdm2-MdmX conf – Mdm2-MdmX complex disruptors, retested hits, confirmation, luminescence, single concentration; shares compounds with Mdm2 MdmX PPI; Mdm2-MdmX binding, luminescent assay; inhibition, % at 8 µM; 10,000 compounds, 55% hits; in the data active = inhibition above about 40%
Full FLuc ctr – full-length luciferase signal inhibition, confirmation, counter-screen for Mdm2/MdmX interaction inhibitor project, cell-based, single concentration, SaOS-2 | shares compounds with Mdm2 MdmX PPI | SaOS-2 full-length luciferase counterscreen, luminescence | inhibition, % at 8 µM | 6,200 compounds, 77% hits | AID 504607, 2011;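 active = mean inhibition at 8 µM reaching about 37%, which flags the compound as non-specific, limit read from the data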;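 also: p53-null SaOS-2 cells with luciferase driven by a doxycycline-inducible promoter; compound on cells about two nights before reading with doxycycline added after day one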
Numbers stand for hits.

`COCCn1c(C)cc(C(=O)COC(=O)c2ccccc2Br)c1C` gave 697 NFkB inh inactive, CSC inhib inactive, aSyn 5UTR inh inconclusive, Jurkat NFkB inh inactive, Gli-Sufu block inactive, Mdm2 MdmX PPI 80, Mdm2-MdmX conf 93 and Full FLuc ctr 74.
For CCOC(=O)c1cc(-c2ccccc2)sc1NC(=O)COC(=O)c1cccc(S(N)(=O)=O)c1 the results were 697 NFkB inh inactive, CSC inhib inactive, aSyn 5UTR inh 71.6, Jurkat NFkB inh inactive, Gli-Sufu block inactive, Mdm2 MdmX PPI 74.1 and Mdm2-MdmX conf inactive.
For CCOc1ccc(OCC)c(S(=O)(=O)n2cnc(C)c2)c1 the results were 697 NFkB inh inactive, CSC inhib inactive, aSyn 5UTR inh inactive, Jurkat NFkB inh inactive, Gli-Sufu block inactive and Mdm2 MdmX PPI inactive.
`O=C(NC(=S)NCc1ccccc1)c1ccccc1[N+](=O)[O-]` gave 697 NFkB inh inactive, CSC inhib inactive, aSyn 5UTR inh inactive, Jurkat NFkB inh inactive, Gli-Sufu block inactive and Mdm2 MdmX PPI inactive.
For Cc1ccc(C(c2nnnn2C(C)(C)C)N(Cc2ccco2)Cc2cccs2)cc1 (centres undefined) the results were 697 NFkB inh inactive, CSC inhib inactive, aSyn 5UTR inh inactive, Jurkat NFkB inh inactive, Gli-Sufu block inactive and Mdm2 MdmX PPI inactive.
For COc1ccc(C(=O)NNC(=O)c2ccc3ccccc3n2)cc1 the results were 697 NFkB inh inactive, CSC inhib inactive, Jurkat NFkB inh inactive, Gli-Sufu block inactive, Mdm2 MdmX PPI 62.5, Mdm2-MdmX conf 52.6 and Full FLuc ctr 52.6.
`COc1ccc(C2CC(c3cccc(F)c3)=NN2c2ccc(S(N)(=O)=O)cc2)cc1` (centres undefined) gave 697 NFkB inh inactive, Gli-Sufu block inactive, Mdm2 MdmX PPI 81 and Mdm2-MdmX conf inactive.
Screening O=C(NCc1cccnc1)c1c(O)c2cccc3c2n(c1=O)CCC3 returned 697 NFkB inh inactive, CSC inhib inactive, aSyn 5UTR inh inactive, Jurkat NFkB inh inactive, Gli-Sufu block inactive, Mdm2 MdmX PPI 71, Mdm2-MdmX conf 45 and Full FLuc ctr inactive.
For CC1(C)CC(=O)C(C=NCC2CCN(C(=S)Nc3cccc(Cl)c3)CC2)=C(O)C1 the results were 697 NFkB inh inactive, CSC inhib inactive, aSyn 5UTR inh inactive, Jurkat NFkB inh inactive, Gli-Sufu block inactive and Mdm2 MdmX PPI inactive.
For COc1ccc(N2CCN(C(=O)Cn3ncc4c([nH]c5ccccc54)c3=O)CC2)cc1 the results were 697 NFkB inh inactive, CSC inhib inactive, aSyn 5UTR inh inactive, Jurkat NFkB inh inactive, Gli-Sufu block inactive, Mdm2 MdmX PPI 50 and Mdm2-MdmX conf inactive.
For COc1ccc(CCC(=O)Nc2ccc(N3CCOCC3)c(S(=O)(=O)Nc3ccc(OC)cc3)c2)cc1 the results were Gli-Sufu block inactive.
`CCN1CCN(Cc2ccc(NC(=O)c3cc(NC(=O)c4cncc(-c5cccs5)c4)cc(OC)c3)cc2C(F)(F)F)CC1` gave 697 NFkB inh inactive, CSC inhib 123.8, aSyn 5UTR inh 108.8, Jurkat NFkB inh inactive, Gli-Sufu block inactive, Mdm2 MdmX PPI 97.3, Mdm2-MdmX conf inactive and Full FLuc ctr 58.5.
`CC(C)C[C@H](NC(=O)c1nc[nH]c1C(=O)NCC(=O)OC(C)(C)C)C(=O)OCc1ccccc1` gave 697 NFkB inh inactive, CSC inhib inactive, aSyn 5UTR inh inactive, Jurkat NFkB inh inactive, Gli-Sufu block inactive and Mdm2 MdmX PPI inactive.
For CCCn1c(=O)c2[nH]c(-c3ccc(S(=O)(=O)O)cc3)nc2n(CCC)c1=O the results were 697 NFkB inh inactive, CSC inhib inactive, Jurkat NFkB inh inactive, Gli-Sufu block inactive and Mdm2 MdmX PPI inactive.
For CN(CC(=O)Nc1cccc(F)c1)C(=O)c1cc(S(=O)(=O)N2CCN(c3ccccc3)CC2)ccc1Cl the results were 697 NFkB inh inactive, CSC inhib inactive, Jurkat NFkB inh inactive, Gli-Sufu block inactive and Mdm2 MdmX PPI inactive.
Cc1ccc2oc(=O)c3cc(C(=O)NCCCN4CC(C)CC(C)C4)sc3c2c1 (centres undefined) was read as 697 NFkB inh inactive, CSC inhib inactive, aSyn 5UTR inh inactive, Jurkat NFkB inh inactive, Gli-Sufu block inactive, Mdm2 MdmX PPI 50 and Mdm2-MdmX conf inactive.
Screening COc1cc(/C=C2/C(=O)N(C)C(=S)N2C)ccc1OCc1cccc(F)c1 returned 697 NFkB inh inactive, CSC inhib inactive, aSyn 5UTR inh inactive, Jurkat NFkB inh inactive, Gli-Sufu block inactive, Mdm2 MdmX PPI 88 and Mdm2-MdmX conf inactive.
Screening CCCc1nnc(NC(=O)C23CC4CC(CC(C4)C2)C3)s1 returned 697 NFkB inh inactive, CSC inhib inactive, aSyn 5UTR inh inactive, Jurkat NFkB inh inactive, Gli-Sufu block inactive and Mdm2 MdmX PPI inactive.
COc1cc(NS(=O)(=O)c2cc3[nH]c(=O)c(=O)[nH]c3cc2C)cc(OC)c1OC was read as 697 NFkB inh inactive, aSyn 5UTR inh inactive, Jurkat NFkB inh inactive, Gli-Sufu block inactive and Mdm2 MdmX PPI inactive.
`CCOC(=O)c1c(C)[nH]c(C(=O)CSc2nnnn2-c2ccc(C)cc2)c1C` gave 697 NFkB inh inactive, CSC inhib inactive, aSyn 5UTR inh inactive, Jurkat NFkB inh inactive, Gli-Sufu block inactive, Mdm2 MdmX PPI 66 and Mdm2-MdmX conf inactive.
Screening COc1ccc2oc(=O)c(-c3csc(Nc4ccc(O)cc4)n3)cc2c1 returned 697 NFkB inh inactive, CSC inhib inactive, aSyn 5UTR inh inactive, Jurkat NFkB inh inactive, Gli-Sufu block inactive, Mdm2 MdmX PPI 54, Mdm2-MdmX conf inactive and Full FLuc ctr 133.
`COc1ccc(-c2csc3nc(C)nc(N4CCCCC4)c23)cc1OC` gave 697 NFkB inh inactive, CSC inhib inactive, aSyn 5UTR inh inactive, Jurkat NFkB inh inactive, Gli-Sufu block inactive, Mdm2 MdmX PPI 65 and Mdm2-MdmX conf inactive.
Screening CSCCC(NS(=O)(=O)/C=C/c1ccccc1)C(=O)O (centres undefined) returned 697 NFkB inh inactive, CSC inhib inactive, aSyn 5UTR inh inactive, Jurkat NFkB inh inactive, Gli-Sufu block inactive and Mdm2 MdmX PPI inactive.
O=C(NCCCN1CCOCC1)c1ccc(Cl)c([N+](=O)[O-])c1 was read as 697 NFkB inh inactive, CSC inhib inactive, aSyn 5UTR inh inactive, Jurkat NFkB inh inactive, Gli-Sufu block inactive and Mdm2 MdmX PPI inactive.
COc1ccc(C2=NO[C@@H]3[C@@H]4C[C@@H]([C@H]5C(=O)N(C)C(=O)[C@@H]45)[C@H]23)c(OC)c1 was read as 697 NFkB inh inactive, CSC inhib inactive, aSyn 5UTR inh inactive, Jurkat NFkB inh inactive, Gli-Sufu block inactive and Mdm2 MdmX PPI inactive.
